Source: PubChem
The list is not random: actives were taken first. Their share in the collection is about 5.3%.
HIF activator: HIF pathway transcriptional activation; U2OS HRE-luciferase reporter, luminescence; normalized: DMSO 0%, desferrioxamine 100%; activation, % at 7.5 µM (by protocol); 300,000 tested, 0.32% active; AID 1910;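 active = mean activation of at least 10% of the iron chelator positive control signal, with at least half of replicates also reaching 10%; inconclusive = mean and replicate majority disagree about reaching 10%; inactive = mean and most replicates under 10%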
Mot1-301 SUMO: inhibitors of SUMOylation pathway: yeast Mot1-301 growth rescue; S. cerevisiae Mot1-301 growth rescue, ATP luminescence, 38.5C; percent above DMSO median, 100 means doubled; growth rescue, % at 18.8 µM; 320,000 tested, 1% active; AID 2716;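 active = every valid replicate shows activation above 250% relative to neutral control wells; inactive = the rest, any valid replicate at or below 250%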
ALR H2O2 inh: blocks human ALR sulfhydryl oxidase activity. P55789. purified ALR, DTT oxidation, H2O2 HRP-luminol luminescence. inhibition, % (test concentration not listed). 290,000 tested, 3.8% active;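 active = mean replicate inhibition above about 79%, with every replicate also reaching it, limit read from the data; inconclusive = only one of the two criteria met; inactive = mean below limit and not every replicate reaching it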
PfM18AAP inh-1: PfM18AAP enzyme inhibition; AID 1822; 290,000 tested, 1.2% active; inhibition, % at 7.35 µM; recombinant PfM18AAP, H-Glu-NHMec fluorogenic cleavage;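 active = inhibition above the campaign mean inhibition over all tested compounds plus 3 SD, cut at about 28% in these data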
PfM18AAP inh-2: PfM18AAP inhibition, confirmation | shares compounds with PfM18AAP inh-1 | recombinant PfM18AAP, H-Glu-NHMec fluorogenic cleavage | inhibition, % at 7.35 µM | 2,400 tested, 28% active | AID 2170;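 active = mean inhibition over replicate wells above the hit cutoff set for the earlier primary screen, cut at about 29% in these data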
CTSL1 confirm: counter-screen for PFM18AAP inhibitors: confirmation of human cathepsin L inhibitors; shares compounds with PfM18AAP inh-1; purified cathepsin L1, Z-Leu-Arg-MCA fluorescence; inhibition, % at 5.96 µM; 2,400 tested, under 10 active; AID 2178;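 active = average inhibition across replicates above the hit cutoff set in the earlier primary screen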
Target sequence (P07711 whole entry, looked up): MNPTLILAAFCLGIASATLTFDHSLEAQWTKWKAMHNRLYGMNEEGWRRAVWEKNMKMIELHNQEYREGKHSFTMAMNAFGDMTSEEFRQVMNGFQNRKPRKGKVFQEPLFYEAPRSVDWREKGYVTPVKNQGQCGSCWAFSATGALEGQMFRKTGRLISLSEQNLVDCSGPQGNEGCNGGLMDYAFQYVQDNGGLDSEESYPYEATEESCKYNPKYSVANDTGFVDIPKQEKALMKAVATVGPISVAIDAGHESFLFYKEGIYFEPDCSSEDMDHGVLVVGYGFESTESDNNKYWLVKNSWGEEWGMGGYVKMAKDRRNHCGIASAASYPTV
Hits are given with their value.

What do the screens show for `Cc1ccc(NC(=O)CSc2ncn[nH]2)cc1`?
HIF activator: inactive; Mot1-301 SUMO: inactive; ALR H2O2 inh: inactive; PfM18AAP inh-1: 31.9; PfM18AAP inh-2: inactive; CTSL1 confirm: inactive

Results for N#C/C(=C\c1ccc(-c2cccc(C(F)(F)F)c2)o1)C(=O)Nn1cnnc1 ?
HIF activator: inactive; Mot1-301 SUMO: inactive; ALR H2O2 inh: inactive; PfM18AAP inh-1: 33.5; PfM18AAP inh-2: inactive; CTSL1 confirm: inactive

Results for CCCCNc1nc(Nc2ccc(C)c(Cl)c2)c2cnn(C)c2n1 ?
HIF activator: inactive; Mot1-301 SUMO: inactive; ALR H2O2 inh: inactive; PfM18AAP inh-1: inactive

How did Cc1ccc(-c2nnc(N3CCN(C(=O)CSc4ncn[nH]4)CC3)c3ccccc23)cc1 do in these assays?
Mot1-301 SUMO: inactive; ALR H2O2 inh: inactive; PfM18AAP inh-1: 41.6; PfM18AAP inh-2: inactive; CTSL1 confirm: inactive

How did CCOc1cc(/C=C2\SC(N)=NC2=O)ccc1O do in these assays?
HIF activator: inactive; Mot1-301 SUMO: inactive; ALR H2O2 inh: 98; PfM18AAP inh-1: 38; PfM18AAP inh-2: inactive; CTSL1 confirm: inactive

Results for CC(=O)NN1C(=O)/C(=C\c2ccc(Cl)cc2)SC1=S ?
HIF activator: inactive; Mot1-301 SUMO: inactive; ALR H2O2 inh: inactive; PfM18AAP inh-1: inactive

What do the screens show for `CCC(C)(C)C1CCc2[nH]nc(C(=O)NCCNC(=O)OC(C)(C)C)c2C1` (stereo not given)?
Mot1-301 SUMO: inactive; ALR H2O2 inh: inactive

How did O=C(NC(=S)Nc1cccc2cc(O)ccc12)c1ccccc1Br do in these assays?
HIF activator: inactive; Mot1-301 SUMO: inactive; ALR H2O2 inh: inactive; PfM18AAP inh-1: inactive

Results for CC1CCCC(C)N1/N=C/c1ccc(O)c(O)c1 (stereo not given) ?
HIF activator: inactive; Mot1-301 SUMO: inactive; ALR H2O2 inh: 98.6; PfM18AAP inh-1: 64.1; PfM18AAP inh-2: 46.4; CTSL1 confirm: inactive

Results for c1ccc2c(c1)nc(-c1ccncc1)n1nnnc21 ?
HIF activator: inactive; Mot1-301 SUMO: inactive; ALR H2O2 inh: inactive; PfM18AAP inh-1: inactive

How did O=C(c1cccnc1)N1CCN(S(=O)(=O)c2cccc(Cl)c2)CC1 do in these assays?
HIF activator: inactive; Mot1-301 SUMO: inactive; ALR H2O2 inh: inactive; PfM18AAP inh-1: inactive

How did O=C(Cc1cccs1)NNC(=S)NCc1ccc(Cl)cc1 do in these assays?
HIF activator: inactive; Mot1-301 SUMO: inactive; ALR H2O2 inh: inactive; PfM18AAP inh-1: inactive

How did Oc1cccc(C=Nc2cccc3ccccc23)c1O do in these assays?
HIF activator: inactive; Mot1-301 SUMO: inactive; PfM18AAP inh-1: 50; PfM18AAP inh-2: 32; CTSL1 confirm: inactive

What do the screens show for `O=C(Nc1cccc(NC(=O)c2ccco2)c1)c1ccccc1`?
HIF activator: inactive; Mot1-301 SUMO: inactive; ALR H2O2 inh: inactive; PfM18AAP inh-1: inactive

What do the screens show for `COc1ccc(O)c(/C=N/N2CCCCC2)c1`?
HIF activator: inactive; Mot1-301 SUMO: inactive; ALR H2O2 inh: inactive; PfM18AAP inh-1: inactive

How did COc1cccc(C2C(C#N)=C(N)OC3=C2C(=O)CC(c2ccco2)C3)c1OCc1ccc(F)cc1 (stereo not given) do in these assays?
HIF activator: inactive; Mot1-301 SUMO: inactive; ALR H2O2 inh: inactive; PfM18AAP inh-1: 35.0; PfM18AAP inh-2: inactive; CTSL1 confirm: inactive

How did O=C(Nc1nc2ccccc2s1)c1ccccc1 do in these assays?
HIF activator: inactive; Mot1-301 SUMO: inactive; ALR H2O2 inh: inactive; PfM18AAP inh-1: inactive

Results for Cc1ccc(N2CCN(C(=S)c3ccc(N(C)C)cc3)CC2)cc1 ?
HIF activator: inactive; Mot1-301 SUMO: inactive; ALR H2O2 inh: inactive; PfM18AAP inh-1: inactive

Results for Cc1cc(C)nc(SCC(=O)O)n1 ?
HIF activator: inactive; Mot1-301 SUMO: inactive; ALR H2O2 inh: inactive; PfM18AAP inh-1: inactive

What do the screens show for `O=C(Cc1cccs1)NNC(=S)NC(=O)c1ccco1`?
HIF activator: inactive; Mot1-301 SUMO: inactive; ALR H2O2 inh: inactive; PfM18AAP inh-1: 33.5; PfM18AAP inh-2: inactive; CTSL1 confirm: inactive

How did CCCc1nnc(NC(=O)C23CC4CC(CC(C4)C2)C3)s1 do in these assays?
HIF activator: inactive; Mot1-301 SUMO: inactive; ALR H2O2 inh: inactive; PfM18AAP inh-1: inactive

How did CCCn1c(SCC(=O)c2c[nH]c3ccccc23)nnc1-c1ccncc1 do in these assays?
HIF activator: inactive; Mot1-301 SUMO: inactive; PfM18AAP inh-1: inactive

Results for CC(C)c1ccc(NC(=O)Cn2cccc2C2=NC(c3ccccc3)CO2)cc1 (stereo not given) ?
HIF activator: inactive; Mot1-301 SUMO: inactive; ALR H2O2 inh: inactive; PfM18AAP inh-1: inactive
